Experimental data as given in PubChem BioAssay AID1159580 (chemical genetic matrix, 2015).
Where “and” joins values, the source holds several entries; their conditions need not be identical. Identical values can stand only once. Hit rate of the full screen: of about 5,500 compounds, about 2,000 (36%) were called active. About 18% were inconclusive and are not listed. No stated cut-off is given here; in the data, active means normalized growth mostly below about 0.91 (no sharp cut-off); inconclusive means no clear call, values can overlap the other calls; inactive means mostly above about 0.92. Some of the results follow.

Assay: chemical genetic growth profiling, strain panel (AID 1159580);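 further: tested at 20 µM; growth read once vehicle control cultures reached saturation at 30 °C; 1 = growth at the plate median or of vehicle wells; lower values mean less growth of the strain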
Conditions: S. cerevisiae deletion strains, growth OD

Measured: normalized growth

CCCC(=O)Nc1ncnc2c1ncn2C1O[C@@H]2COP(=O)(O)O[C@H]2[C@H]1OC(=O)CCC (stereo not given in full)
inactive: locus YAL013W, strain DEP1, hits give low values 1 | locus YAL021C, strain ccr4, hits give low values 0.981 | locus YAL026C, strain drs2, hits give low values 0.986 | locus YAL030W, strain snc1, hits give low values 0.994 | locus YBL061C, strain skt5, hits give low values 0.97 | locus YBR009C, strain hhf1, hits give low values 0.962 | locus YBR021W, strain FUR4, hits give low values 0.999 | locus YBR023C, strain chs3, hits give low values 0.974 | locus YBR171W, strain sec66, hits give low values 0.971 | locus YBR229C, strain ROT2, hits give low values 1.01 | locus YBR231C, strain swc5, hits give low values 0.995 | locus YBR279W, strain paf1, hits give low values 0.981 | locus YCL011C, strain gbp2, hits give low values 0.958 | locus YCL016C, strain dcc1, hits give low values 0.952 | locus YCL029C, strain bik1, hits give low values 1.02 | locus YCL061C, strain MRC1, hits give low values 0.977 | locus YCL069W, strain vba3, hits give low values 0.974 | locus YCR088W, strain abp1, hits give low values 0.984 | locus YDL005C, strain med2, hits give low values 0.982 | locus YDL035C, strain GPR1, hits give low values 1.02 | locus YDL040C, strain nat1, hits give low values 0.987 | locus YDL074C, strain BRE1, hits give low values 1 | locus YDL101C, strain DUN1, hits give low values 1.01 | locus YDL134C, strain PPH21, hits give low values 1.01 | locus YDL185W, strain tfp1, hits give low values 1.02 | locus YDL192W, strain arf1, hits give low values 1.01 | locus YDR001C, strain nth1, hits give low values 0.986 | locus YDR069C, strain doa4, hits give low values 0.999 | locus YDR101C, strain arx1, hits give low values 1.02 | locus YDR137W, strain rgp1, hits give low values 0.973 | locus YDR150W, strain NUM1, hits give low values 1 | locus YDR159W, strain sac3, hits give low values 1.01 | locus YDR162C, strain NBP2, hits give low values 1.01 | locus YDR195W, strain ref2 1 | locus YDR297W, strain sur2, hits give low values 0.985 | locus YDR318W, strain mcm21, hits give low values 1.02 | locus YDR334W, strain swr1, hits give low values 0.975 | locus YDR335W, strain msn5, hits give low values 0.988 | locus YDR388W, hits give low values 1.02 | locus YDR392W, strain spt3, hits give low values 0.869 | locus YDR502C, strain sam2, hits give low values 1.01 | locus YEL003W, strain gim4, hits give low values 0.995 | locus YEL037C, strain rad23, hits give low values 0.984 | locus YEL061C, strain CIN8 (second series), hits give low values 0.985 | locus YEL061C, strain CIN8, hits give low values 1.01 | locus YER015W, strain faa2, hits give low values 0.98 | locus YER016W, strain bim1, hits give low values 0.975 | locus YER110C, hits give low values 1.03 | locus YER111C, strain swi4, hits give low values 0.973 | locus YER155C, strain BEM2 (second series), hits give low values 1.01 | locus YER155C, strain BEM2, hits give low values 0.996 | locus YER167W, strain BCK2, hits give low values 1.01 | locus YFR010W, strain ubp6, hits give low values 0.988 | locus YGL078C, strain dbp3, hits give low values 1.02 | locus YGL086W, strain mad1, hits give low values 1 | locus YGL167C, strain pmr1, hits give low values 0.981 | locus YGL173C, strain kem1, hits give low values 0.979 | locus YGL227W, strain vid30, hits give low values 0.978 | locus YGL240W, strain doc1, hits give low values 1.02 | locus YGL248W, strain PDE1, hits give low values 1.01 | locus YGL253W, strain hxk2, hits give low values 0.996 | locus YGR135W, strain pre9, hits give low values 1.03 | locus YGR229C, strain SMI1, hits give low values 1.01 | locus YGR252W, strain gcn5, hits give low values 1.04 | locus YHR013C, strain ard1, hits give low values 0.973 | locus YHR027C, strain rpn1, hits give low values 0.979 | locus YHR030C, strain SLT2, hits give low values 1 and 1.02 | locus YHR079C, strain IRE1 (second series), hits give low values 1.02 | locus YHR079C, strain IRE1, hits give low values 1.03 | locus YHR094C, strain hxt1, hits give low values 1.02 | locus YHR129C, strain ARP1, hits give low values 1 | locus YHR142W, strain chs7, hits give low values 0.944 | locus YHR200W, strain rpn10, hits give low values 1.02 | locus YIL066C, strain RNR3, hits give low values 1.02 | locus YIL073C, strain SPO22, hits give low values 1.06 | locus YIL125W, strain kgd1, hits give low values 1.02 | locus YIR030C, strain dcg1, hits give low values 1.02 | locus YJL092W, strain hpr5, hits give low values 0.985 | locus YJL095W, strain BCK1 (second series), hits give low values 0.979 | locus YJL095W, strain BCK1, hits give low values 1 and 1.03 | locus YJL115W, strain asf1, hits give low values 0.985 | locus YJL129C, strain trk1, hits give low values 0.949 | locus YJL134W, strain LCB3, hits give low values 1.01 | locus YJL154C, strain vps35, hits give low values 0.97 | locus YJL164C, strain tpk1, hits give low values 0.968 | locus YJL166W, strain qcr8, hits give low values 1.01 | locus YJL168C, strain set2, hits give low values 1.03 | locus YJL187C, strain SWE1 (second series), hits give low values 1 | locus YJL187C, strain SWE1, hits give low values 0.992 | locus YJR043C, strain POL32, hits give low values 1.01
